In the supplement of paper PMC12669032:
A number with no mark means an inactive call.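 Rule for the calls: active = AUC reduced over 20% with Padj below 0.05 in at least 2 of 3 replicates; inactive = otherwise.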

Key:
Test in all cases: growth AUC relative to DMSO control (median of replicates) (fraction); higher = more growth (less inhibition), active = hit call of the paper
Conditions in all cases: 20 µM; 24 h
[1] = test system: Akkermansia muciniphila
Procedure, shortened: (§1)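 For each compound at 20 µM (1% DMSO), gut bacterial monocultures seeded at OD600 0.05 grew anaerobically in mGAM at 37 °C in round-bottom 96-well plates. Hourly OD600 readings over 24 h gave growth curves whose minimum OD was set to 0. Area under these curves was normalised to the plate median of solvent-only wells, or to row and column medians on the industrial chemical plate. Values are medians of three biological replicates grown on separate days.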

[2] = test system: Bacteroides caccae
Procedure, shortened: as §1

[3] = test system: Bacteroides clarus
Procedure, shortened: as §1

[4] = test system: Bacteroides dorei
Procedure, shortened: as §1

[5] = test system: Bacteroides stercoris
Procedure, shortened: as §1

[6] = test system: Bacteroides thetaiotaomicron
Procedure, shortened: as §1

[7] = test system: Bacteroides uniformis
Procedure, shortened: as §1

[8] = test system: Bifidobacterium longum subsp. longum
Procedure, shortened: as §1

[9] = test system: Clostridium difficile
Procedure, shortened: as §1

[10] = test system: Collinsella aerofaciens
Procedure, shortened: as §1

Compound	growth AUC [1]	growth AUC [2]	growth AUC [3]	growth AUC [4]	growth AUC [5]	growth AUC [6]	growth AUC [7]	growth AUC [8]	growth AUC [9]	growth AUC [10]
CCNc1nc(Cl)nc(NC(C)(C)C)n1	1.01	0.987	0.977	0.978	0.996	0.967	1	1.01	0.977	0.971
O=c1[nH]c(Cl)c(Cl)cc1Cl	0.98	1.04	0.967	0.991	1.05	1.11	0.978	0.981	0.95	1.01
CCOP(=O)(Sc1ccccc1)Sc1ccccc1	1.16	0.985	0.895	0.927	0.795	0.932	0.881	1.02	0.984	1.03
CC1(C)[C@H](C=C(Cl)Cl)[C@H]1C(=O)OCc1c(F)c(F)cc(F)c1F	0.957	1.02	0.992	1.07	1.03	0.993	1.04	0.954	1.08	1
O=[N+]([O-])c1cc(Cl)ccc1Cl	1.04	0.998	0.977	0.986	1.03	0.989	1.02	1.01	0.995	0.964
C[C@@H](Oc1ccc(Oc2nc3ccc(Cl)cc3o2)cc1)C(=O)O	1.03	1	1.01	0.924	1.09	1.01	0.929	1.16	0.905	0.961
O=C(NC(=O)c1ccccc1Cl)Nc1ccc(OC(F)(F)F)cc1	1.06	0.915	0.964	0.927	0.802	0.962	1.01	0.986	0.946	0.937
CCOC(=O)CCN(Cc1ccccc1)SN(C)C(=O)O/N=C(/C)SC	0.948	0.993	0.979	1.04	1.09	0.991	1.09	1.03	1.01	1.02
CNC(=O)ON=C(C)C(C)SC (stereo not given)	1.1	0.726 (active)	1.03	0.983	1.3	0.916	0.838	1.03	0.927	0.979
CP(=O)(O)CC(=O)O	1.01	0.959	0.96	1.02	0.929	0.992	0.997	1.04	1.1	1.04
CCS(=O)(=O)CCSP(=O)(OC)OC	0.829	1.02	0.962	1	0.979	1.01	0.986	1.01	0.975	1.01
CCOc1cc(C(C)(C)C)ccc1C1COC(c2c(F)cccc2F)=N1 (stereo not given)	0.955	0.941	1	1.03	1.23	0.978	0.958	1.02	0.942	0.987
Oc1ccc(-c2ccccc2)cc1	0.809	1.03	0.948	0.991	0.815	0.985	0.957	0.899	1.03	1
O=C(Nc1ccccc1)N(Cc1ccc(Cl)cc1)C1CCCC1	0.953	0.983	0.991	0.991	0.972	0.964	0.969	1.02	1.03	0.98
Nc1cccc(Cl)c1Cl	0.928	1.04	1	0.999	1.18	0.999	1.02	0.921	0.999	1.06
CC(C)NC(=O)N1CC(=O)N(c2cc(Cl)cc(Cl)c2)C1=O	0.919	0.969	0.989	1.01	1.1	1.01	0.967	1.01	1.04	1.05
CCCN(CC1CC1)c1c([N+](=O)[O-])cc(C(F)(F)F)cc1[N+](=O)[O-]	1.35	0.93	1.03	0.953	1.42	1	1.03	1.03	0.979	0.955
O=CNC(N1CCN(C(NC=O)C(Cl)(Cl)Cl)CC1)C(Cl)(Cl)Cl (stereo not given)	1.13	0.947	0.923	0.849	0.879	0.919	0.985	1.08	0.957	0.938
COc1cc(OC)nc(NC(=O)NS(=O)(=O)c2cc(NC=O)ccc2C(=O)N(C)C)n1	0.976	1.01	0.979	0.984	1.06	0.971	1.03	1.03	1.01	1.05
CC(C)C(C(=O)OC(C#N)c1cccc(Oc2ccccc2)c1)c1ccc(OC(F)F)cc1 (stereo not given)	0.959	0.981	0.956	1.02	1.08	0.987	1.01	0.965	1.01	1.01
COP(N)(=O)SC (stereo not given)	1.22	1.01	1.04	1.01	1.1	1.04	1.03	0.989	1.03	1.04
CC(=O)O.CC(=O)O.CC(=O)O.NC(N)=NCCCCCCCCNCCCCCCCCN=C(N)N	0.692	0.639 (active)	0.523 (active)	0.0196 (active)	0.0269 (active)	0.0154 (active)	0.158 (active)	0.195 (active)	0.869	0.871
Cc1ccccc1[N+](=O)[O-]	1	0.996	1	1.02	1.01	1.01	0.995	0.991	1	1
COc1cc(OC)nc(NC(=O)NS(=O)(=O)c2ncccc2C(F)(F)F)n1	0.985	1.02	0.977	0.991	0.908	1.02	1.02	1	1.02	0.972
CNC(=O)O/N=C/C(C)(C)SC	0.909	1.03	0.993	1.03	0.943	0.987	1.01	0.957	0.979	1.04
CN/C(=N\[N+](=O)[O-])NCc1cnc(Cl)s1	0.906	0.93	1.02	1.03	1.17	1	1	1.03	0.979	0.988
CCCCN(CCCC)SN(C)C(=O)Oc1cccc2c1OC(C)(C)C2	1.03	1.02	0.975	0.981	0.913	1.04	1.03	0.972	1.02	1.01
Clc1ccc(Cl)c(Cl)c1	1.04	0.88	1.04	1.01	1.24	1.02	0.953	0.957	0.941	0.969
